According to PubChem BioAssay (NCATS):
Inconclusive results are not listed. Unless noted, the call rests on the fitted dose curve; in most records, active means well fitted curve in either direction with a large enough effect (not every such curve was filed as active); inconclusive means small, poorly fitted or top-dose-only effect, or another doubt; inactive means flat fitted curve, though single readings scatter.

How the values were obtained:
[1] = AP1 Signaling Pathway (AID 357); settings: ME-180 AP-1-bla reporter, EGF-induced, beta-lactamase ratio, 5 h; at 17.2 µM (top of the series) unless noted; further: on the % scale 0 is the no-effect control and ±100 the full control effect
Summary of the method: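 AP-1-bla ME-180 cells with beta-lactamase reporter under AP-1 response element, stimulated with EC50 EGF; compounds titrated, 5 hours at 37 degrees Celsius. CCF4 read at 460/530 nm ratio; positive and negative modulators judged by AC50.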

[2] = NFAT Signaling Pathway (AID 444); settings: Jurkat NFAT-bla M1, carbachol, beta-lactamase ratio, 5 h; at 17.2 µM (top of the series) unless noted;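 further: carbachol stimulus at about its EC50 of 1 µM final; on the % scale 0 is the no-effect control and ±100 the full control effect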
Summary of the method: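 Jurkat cells carrying an NFAT-driven β-lactamase reporter and co-transfected muscarinic M1 receptor were treated with compound plus carbachol (1 uM final, an EC50 level) for 5 h at 37 °C. CCF4 loading followed for 1 h at RT; 460/530 nm ratio gave %activity.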

[3] = Stat Signaling Pathway (AID 446); settings: ME-180 SIE beta-lactamase reporter, IL-6 stimulated, 5 h; at 17.2 µM (top of the series) unless noted;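 further: ME-180 cervical cancer cells given 40 pM IL-6 alongside compound; SIE-controlled beta-lactamase reporter measured as 460/530 nm FRET emission ratio; on the % scale 0 is the no-effect control and ±100 the full control effect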
Summary of the method: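 Reporter line: ME-180 cervical carcinoma, SIE-beta-lactamase. Treatment: compound with 40 pM IL-6, 5 hrs, 37 C, in low-serum OPTI-MEM with 10 mM HEPES pH 7.3. Detection: 460/530 nm fluorescence.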

[4] = target: Glucocorticoid receptor (Homo sapiens) (UniProt P04150); assay: GR-GFP Redistribution (AID 450;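 active means compounds whose dose series gives a full or clear partial fitted curve of increased nuclear translocation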; further: potency means the concentration at half of the fitted maximal effect)
Chain of Glucocorticoid receptor (Homo sapiens) (P04150 whole entry, looked up): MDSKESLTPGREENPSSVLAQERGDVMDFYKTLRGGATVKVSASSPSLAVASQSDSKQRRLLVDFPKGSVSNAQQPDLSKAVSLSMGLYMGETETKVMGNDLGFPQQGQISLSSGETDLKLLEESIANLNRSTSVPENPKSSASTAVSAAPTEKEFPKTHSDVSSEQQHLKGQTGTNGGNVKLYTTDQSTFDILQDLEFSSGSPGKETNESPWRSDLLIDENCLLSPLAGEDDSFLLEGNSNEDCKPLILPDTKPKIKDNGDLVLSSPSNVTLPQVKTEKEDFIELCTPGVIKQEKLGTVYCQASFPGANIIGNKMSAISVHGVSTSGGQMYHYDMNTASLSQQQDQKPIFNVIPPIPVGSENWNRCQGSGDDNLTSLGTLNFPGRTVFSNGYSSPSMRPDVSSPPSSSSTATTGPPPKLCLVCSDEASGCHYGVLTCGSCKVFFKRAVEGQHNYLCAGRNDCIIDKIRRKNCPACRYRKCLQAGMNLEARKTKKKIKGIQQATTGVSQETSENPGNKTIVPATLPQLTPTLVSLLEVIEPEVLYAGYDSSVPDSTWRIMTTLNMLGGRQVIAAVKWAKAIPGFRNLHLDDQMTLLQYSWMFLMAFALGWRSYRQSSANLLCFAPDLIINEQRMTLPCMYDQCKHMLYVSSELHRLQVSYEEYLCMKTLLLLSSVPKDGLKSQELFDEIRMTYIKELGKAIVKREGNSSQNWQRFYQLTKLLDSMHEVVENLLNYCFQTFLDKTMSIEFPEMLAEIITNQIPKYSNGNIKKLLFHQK

Cc1[nH]c(=O)[nH]c(=O)c1S(=O)(=O)N1CCCC1
inactive: activity change, negative = inhibition [1] 11.7% | activity change, negative = inhibition [2] -7.3% | activity, negative = inhibition [3] 12% | Potency [4] > 20.6 µM

CCc1ccc2c(c1)C(C)=CC(C)(C)N2
inactive: activity change, negative = inhibition [1] 1.34% | activity change, negative = inhibition [2] 7.21% | activity, negative = inhibition [3] -8.11% | Potency [4] > 20.6 µM

ONC(=Nc1ccccc1)C(=Nc1ccccc1)NO
inactive: activity change, negative = inhibition [1] 4.05% | activity change, negative = inhibition [2] 9.94% | activity, negative = inhibition [3] -0.28% | Potency [4] > 20.6 µM

N#CCCN(CCC#N)c1nnc(-c2ccccc2)s1
inactive: activity change, negative = inhibition [1] 8.96% | activity change, negative = inhibition [2] -5.89% | activity, negative = inhibition [3] 1.66% | Potency [4] > 20.6 µM

Cn1c(SCC(=O)NCc2ccccc2)nc2ccccc21
inactive: activity change, negative = inhibition [1] -0.959% | activity change, negative = inhibition [2] 1.73% | activity, negative = inhibition [3] 4.04% | Potency [4] > 20.6 µM

O=c1[nH]c(-c2ccccn2)nc2ccccc12
inactive: activity change, negative = inhibition [1] -2.38% | activity change, negative = inhibition [2] -10.6% | activity, negative = inhibition [3] 13.3% | Potency [4] > 20.6 µM

CCCSc1nnc2n(Cc3ccccc3)c(=O)c3c4c(sc3n12)CCC4
inactive: activity change, negative = inhibition [1] 27.1% | activity change, negative = inhibition [2] 0.0627% | activity, negative = inhibition [3] -7.18% | Potency [4] > 20.6 µM

N#Cc1nc(COc2ccc(Br)cc2)oc1NCCN1CCOCC1
inactive: activity change, negative = inhibition [1] -17.9% | activity change, negative = inhibition [2] 10.5% | activity, negative = inhibition [3] 1.36% | Potency [4] > 20.6 µM

CC1(C)CNC(=O)c2sc(N3CCOCC3)nc2C1
inactive: activity change, negative = inhibition [1] -10.8% | activity change, negative = inhibition [2] 26.7% | activity, negative = inhibition [3] 3.19% | Potency [4] > 20.6 µM

COc1cccc(COc2nc3c(c(=O)n(C)c(=O)n3C)n2C)c1
inactive: activity change, negative = inhibition [1] -9.75% | activity change, negative = inhibition [2] 12.8% | activity, negative = inhibition [3] -3.58% | Potency [4] > 20.6 µM

N#Cc1c(N2CCOCC2)nc(-c2ccco2)c2c1CCCC2
inactive: activity change, negative = inhibition [1] 2.51% | activity change, negative = inhibition [2] 4.52% | activity, negative = inhibition [3] 4.59% | Potency [4] > 20.6 µM

Cc1ccccc1OCC(O)Cn1c(N2CCN(c3ccccc3)CC2)nc2c1c(=O)[nH]c(=O)n2C (centres undefined)
inactive: activity change, negative = inhibition [1] 14.4% | activity change, negative = inhibition [2] -4.3% | activity, negative = inhibition [3] -10.5% | Potency [4] > 20.6 µM

N#Cc1c2c(c(-c3ccco3)[nH]c1=O)CCCC2
inactive: activity change, negative = inhibition [1] -0.634% | activity change, negative = inhibition [2] 10.5% | activity, negative = inhibition [3] -2.06% | Potency [4] > 20.6 µM

C(=N\n1cnnc1)/c1cccc(Oc2ccccc2)c1
inactive: activity change, negative = inhibition [1] -3.86% | activity change, negative = inhibition [2] -2.39% | activity, negative = inhibition [3] -17.8% | Potency [4] > 20.6 µM

COc1cccc(C2C(C(=O)c3cccs3)=C(O)C(=O)N2c2cc(C)on2)c1 (centres undefined)
inactive: activity change, negative = inhibition [1] -6.29% | activity change, negative = inhibition [2] 16.2% | activity, negative = inhibition [3] -7.97% | Potency [4] > 20.6 µM

CC1C[C@@]2(NC(=O)NC2=O)C(C)CN1C (some centres undefined)
inactive: activity change, negative = inhibition [1] 5.36% | activity change, negative = inhibition [2] -4.32% | activity, negative = inhibition [3] 5.03% | Potency [4] > 20.6 µM

Cc1cc(C)nc(N(C#N)CC(=O)N(c2ccccc2)C(C)C)n1
inactive: activity change, negative = inhibition [1] -11% | activity change, negative = inhibition [2] 4.64% | activity, negative = inhibition [3] 7.49% | Potency [4] > 20.6 µM

Cn1c(=O)n(Cc2ccccc2)c(=O)c2c1nc(NCC1CCCO1)n2Cc1ccccc1 (centres undefined)
inactive: activity change, negative = inhibition [1] -28.9% | activity change, negative = inhibition [2] -16.1% | activity, negative = inhibition [3] -15.3% | Potency [4] > 20.6 µM

CCOC(=O)C(C)Oc1ccc2c(C)cc(=O)oc2c1C(C)=O (centres undefined)
inactive: activity change, negative = inhibition [1] 3.53% | activity change, negative = inhibition [2] 2.57% | activity, negative = inhibition [3] 4.2% | Potency [4] > 20.6 µM

O=C(O)CCSc1ccc2ccccc2n1
inactive: activity change, negative = inhibition [1] 14.9% | activity change, negative = inhibition [2] 11.5% | activity, negative = inhibition [3] 0.928% | Potency [4] > 20.6 µM

CCN(CC)c1nc(N2CCOCC2)c(C#N)c2c1CN(C)CC2
inactive: activity change, negative = inhibition [1] -1.52% | activity change, negative = inhibition [2] 12.3% | activity, negative = inhibition [3] 9.24% | Potency [4] > 20.6 µM

Cc1[nH]nc(-c2ccc(O)cc2O)c1Oc1ccccc1
inactive: activity change, negative = inhibition [1] -8.71% | activity change, negative = inhibition [2] -25.7% | activity, negative = inhibition [3] -21.9% | Potency [4] > 20.6 µM

COC(=O)CNC(=O)c1c(C)cc(=O)oc1C
inactive: activity change, negative = inhibition [1] 21.5% | activity change, negative = inhibition [2] 13.6% | activity, negative = inhibition [3] 5.86% | Potency [4] > 20.6 µM

COCCN(CCOC)C(=O)C12CCC(C)(C(=O)C1)C2(C)C (centres undefined)
inactive: activity change, negative = inhibition [1] 9.52% | activity change, negative = inhibition [2] 8.02% | activity, negative = inhibition [3] 3.59% | Potency [4] > 20.6 µM

Oc1ccccc1-c1nc(NCCN2CCOCC2)c2ccccc2n1
inactive: activity change, negative = inhibition [1] -13.2% | activity change, negative = inhibition [2] 25.8% | activity, negative = inhibition [3] -12.5% | Potency [4] > 20.6 µM

COc1ccc(/C(O)=C2/C(=O)C(=O)N(Cc3ccco3)C2c2cccs2)cc1 (centres undefined)
inactive: activity change, negative = inhibition [1] 7% | activity change, negative = inhibition [2] -13.1% | activity, negative = inhibition [3] -19.8% | Potency [4] > 20.6 µM
